± gives the standard deviation.
The sequences below were run on MILI (PIWIL2) piRISC loaded with L1MC piRNA (26 nt) (assay: pre-steady-state target cleavage rate (min^-1); guide: L1MC piRNA 5'p-UAACUAAAUACUAUGCAAGCUGUAGG; MIWI and MILI are mouse PIWI proteins and EfPiwi is from a freshwater sponge; tags in brackets are library labels; higher = faster piRNA-guided slicing of the target). Settings: auxiliary factor: 500 nM mouse GTSF1.
How it was run: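 Sequencing of uncleaved targets, normalised to depth and to weakly complementary targets, was the readout of this Cleave-'n-Seq assay. A transcribed, DNA-blocked target RNA library (0.1 nM) was mixed with 1 nM active affinity-purified piRISC carrying one synthetic guide, with or without 500 nM GTSF1 partner protein, in HEPES–potassium acetate buffer at 33 °C for 0–8 or 0–960 min. Three trials were pooled, k3 was capped at 0.0001 min^-1, and a burst-and-steady-state fit gave the pre-steady-state cleavage rate.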

| Sequence | pre-steady-state target cleavage rate |
| --- | --- |
| UCCUCCUACUCCUUGCAUAGUAUUUUCAAA | 0.0534 ± 0.015 |
| UCCUGGAUGUCCUUGCAUAGUAUUAUCUUA | 0.0177 ± 0.0079 |
| UCCUGGAUGUCGUUGCUUAGUAAUUAGUUA | 0.0131 ± 0.0058 |
| UCCUGGAUGUGCUUGCUUAGAAUUUAGUUA | 0.00417 ± 0.0032 |
| UCCUGGAUGUGCUUGCAUACUAAUUAGUUA | 0.00944 ± 0.0038 |
| UCCUGGAUGUCCUUGCAUAGUUAUUAGUUA | 0.00901 ± 0.004 |
| UCCUGGAUCAGCUACCAUAGUAUUUAGUAA | 0.127 ± 0.012 |
| UCCUGGAACACCUUGCAUAGUAUUUAGAAA | 0.146 ± 0.031 |
| UCCUGGAACAGCUAGCAUAGUAUUUACUUA | 0.0669 ± 0.016 |
| UCCUGGAACAGCUUGGAUAGUAUUUAGAUA | 0.137 ± 0.024 |
| UCCUCCUACUCCUUGCAUAGUAUUUACAAA | 0.0842 ± 0.022 |

Same assay, conditions: auxiliary factor: none (no GTSF1)

| Sequence | pre-steady-state target cleavage rate |
| --- | --- |
| UCCUGGAUGUCGAACCAAAGUAUUUAGUAA | < 0.0001 |
| UCCUGGAUCAGCUACCAUAGUAUUUUCAAA | < 0.0001 |
| UCCUGGAUGUCGAACGUAUGUAUUUCGUUA | < 0.0001 |
| UCCUGGAUGUCGAACGAUAGUAUUUAAGUUA | < 0.0001 |
| UCCUGGAUGUCGAACGAAUCUAUUUAGUUA | < 0.0001 |

Source: the supplement of paper PMC10338343
